Autofluor counter: flagged as autofluorescent in microsphere protease counterscreen | actives 3.1% (n = 360,000) | compound autofluorescence counterscreen, microsphere flow cytometry; active compounds read high | fluorescence intensity (concentration not given with the values); in the data active means fluorescence intensity above about 16000; inconclusive means no clear call, values can overlap the other calls
Anthrax LF inh2: blocks Bacillus anthracis lethal factor protease; P15917; multiplex microsphere protease cleavage assay, LF; inhibition, % at 10 µM; actives 0.12% (n = 360,000); AID 588501; further: plate controls were buffer without enzyme for full effect and enzyme alone for no effect
Target sequence (P15917 whole entry, looked up): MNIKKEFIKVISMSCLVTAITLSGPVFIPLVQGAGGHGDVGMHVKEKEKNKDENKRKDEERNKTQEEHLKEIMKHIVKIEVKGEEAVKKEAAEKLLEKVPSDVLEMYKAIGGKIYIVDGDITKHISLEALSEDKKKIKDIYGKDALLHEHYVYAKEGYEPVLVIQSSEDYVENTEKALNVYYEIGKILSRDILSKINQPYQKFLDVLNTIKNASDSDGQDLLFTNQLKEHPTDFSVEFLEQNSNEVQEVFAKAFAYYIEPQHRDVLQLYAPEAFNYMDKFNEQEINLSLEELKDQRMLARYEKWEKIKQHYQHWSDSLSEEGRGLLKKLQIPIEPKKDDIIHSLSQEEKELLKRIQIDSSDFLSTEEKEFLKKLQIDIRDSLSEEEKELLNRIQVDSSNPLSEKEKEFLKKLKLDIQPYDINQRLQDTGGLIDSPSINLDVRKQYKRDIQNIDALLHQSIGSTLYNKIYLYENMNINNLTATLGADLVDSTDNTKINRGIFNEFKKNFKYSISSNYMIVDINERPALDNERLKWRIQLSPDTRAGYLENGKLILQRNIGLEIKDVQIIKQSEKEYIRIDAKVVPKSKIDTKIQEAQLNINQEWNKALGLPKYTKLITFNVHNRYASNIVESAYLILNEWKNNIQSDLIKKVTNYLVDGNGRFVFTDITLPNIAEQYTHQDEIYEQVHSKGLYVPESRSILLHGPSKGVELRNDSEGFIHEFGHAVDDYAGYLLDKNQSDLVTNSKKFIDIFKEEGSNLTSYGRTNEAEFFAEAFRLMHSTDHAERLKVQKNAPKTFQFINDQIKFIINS
BoNT-F LC inh: blocks Botulinum neurotoxin F light chain protease | Multiplex microsphere protease cleavage assay, flow cytometry | inhibition, % at 10 µM | actives 0.22% (n = 360,000) | AID 588497; in the data active means inhibition above about 35%, passing the limit was not always enough; inconclusive means no clear call, values can overlap the other calls; further: plate controls were buffer without enzyme for full effect and enzyme alone for no effect
BoNT-A LC inh2: BoNT A light chain protease inhibition | actives 0.17% (n = 360,000) | inhibition, % at 10 µM | AID 588499 | multiplex microsphere protease substrate cleavage, flow cytometry; further: plate controls were buffer without enzyme for full effect and enzyme alone for no effect
BH1578 lux ind: inducers of Vibrio cholerae quorum light production without autoinducers. activation, % at 18.7 µM. AID 588436. V. cholerae BH1578 lux reporter, luminescence, 6 h. actives 0.16% (n = 350,000); in the data active means activation mostly above about 9.7%, no sharp cut-off; inconclusive means no clear call, values can overlap the other calls; inactive means mostly below about 3.7%
* = called active by the depositor; i = inactive; ? = inconclusive; nt = no result given. Sampled rows, rich in hits. Any-hit rate of the full collection: about 3.5%. Unless noted, no stated cut-off is given here; in the data, active means inhibition above about 30%; inconclusive means no clear call, values can overlap the other calls; inactive means below that.

SMILES	Autofluor counter	Anthrax LF inh2	BoNT-F LC inh	BoNT-A LC inh2	BH1578 lux ind
Cn1sc(NC(=O)c2ccc(Cl)cc2)nc1=O	9060	-5.6	-7.2	0.1	0.3
Cc1nc2cc(-c3cccs3)[nH]n2c(=O)c1C	17502*	-6.7	4.8	4.4	i
Cc1cc(C)n(-c2nc(N(c3ccccc3)c3ccccc3)nc(-n3nc(C)cc3C)n2)n1	17611*	-1.6	-5.2	-6.9	0.9
COc1ccc(NC(=O)CN(Cc2ccccc2)S(C)(=O)=O)cc1	23289*	-0.1	0.3	1.7	-0.2
COc1ccc(N(CC(=O)Nc2cc(Cl)ccc2OC)S(=O)(=O)c2c(C)noc2C)cc1	20289*	-3.2	-4.7	?	-1.4
COc1ccc2cc(CN(Cc3cccs3)Cc3nnnn3Cc3ccccc3)c(=O)[nH]c2c1	24337*	-1.9	-2.6	-0.7	i
Cn1nnnc1SCCNCc1ccccc1F	22828*	-1.1	-5.5	-2.0	-0.2
CCNC(=S)N(Cc1ccc2c(c1)OCO2)C1CC(=O)N(c2ccc(F)cc2)C1=O (configuration not stated)	2690	4.2	2.2	1.2	5.3
CC(C)(C)Cc1c(-c2ccccc2)nc2ccc(Cl)cn12	4670	1.0	-6.8	-0.1	-0.4
CC(Cc1n[nH]c(=S)n1N)c1ccccc1 (configuration not stated)	3691	-10.7	8.4	-1.8	i
CCCOc1cccc(C(=O)N(Cc2ccc(OC)c(OC)c2)C2CCS(=O)(=O)C2)c1 (configuration not stated)	23243*	-2.4	-2.7	-0.7	-0.2
Cc1cc(Br)cn2c(Cc3cccc(F)c3)c(-c3ccc(C#N)cc3)nc12	8537	5.4	6.6	1.7	nt
Cc1cccc(NC(=O)CNC(=O)CN2C(=O)NC3(CCc4ccccc43)C2=O)c1C (configuration not stated)	?	?	?	?	2.1
COc1ccc(NC(=S)Nc2cccc(C(C)=O)c2)cc1OC	4331	-1.1	35.7*	3.7	-0.4
O=C(Nc1cccc(Oc2ccc(C(=O)O)c(C(=O)O)c2)c1)c1ccc(-c2ccccc2)cc1	3256	-3.8	5.1	0.3	i
COc1ccc(/C=N/NC(=O)c2c(Br)cnn2C)c2ccccc12	5102	4.2	-1.2	2.0	-0.3
c1ccc(Cc2nnc3sc(-c4ccncc4)nn23)cc1	23785*	-1.1	-0.4	-0.8	i
O=C(NCc1ccc2c(c1)OCO2)c1ccc(COc2cc(Cl)ccc2Cl)o1	18111*	1.1	18.4	10.3	2.1
O=C(C/C=N/OCc1c(Cl)cccc1Cl)c1ccccc1	23991*	-4.9	-6.6	-3.8	i
C=CCNC(=O)c1sccc1Oc1ccc(F)cc1[N+](=O)[O-]	4202	-9.2	-0.6	-0.5	0.6
CCOC(=O)C(=CNc1cccc(N)n1)C(=O)OCC	20625*	-10.3	-1.5	-0.7	5.9
Cn1c2ccccc2c2nnc(NN)nc21	3934	-28.9	?	-4.2	1.7
Cn1cnc([N+](=O)[O-])c1Sc1ncccc1N	22024*	-0.7	-1.8	-0.6	i
CN1C(=O)CC(N2CCN(c3ccc(Cl)c(Cl)c3)CC2)C1=O (configuration not stated)	16251*	-0.5	2.1	-0.1	14.3
COc1ccc(-c2cc(C(=O)N3CCN(C(c4ccccc4)c4ccccc4)CC3)no2)cc1	11566	-4.9	-8.7	-0.6	0.6
SMILES	Autofluor counter	Anthrax LF inh2	BoNT-F LC inh	BoNT-A LC inh2	BH1578 lux ind
COc1ccc(OC)c(Cc2nnc(CCC(=O)NC3C4CC5CC(C4)CC3C5)o2)c1 (configuration not stated)	2403	-0.9	1.8	0.2	-0.4
CCN(CC)NC(=S)Nc1ccccc1	22619*	-1.6	1.5	1.1	-0.2
O=C(Nc1nccs1)c1ccc(NC(=O)c2ccco2)cc1	17273*	-4.1	-6.3	-2.1	-1.4
O=C(c1ccc2c(c1)OCCO2)N1CCCC(CNS(=O)(=O)c2cccs2)C1 (configuration not stated)	4425	-0.1	-0.7	-0.7	1.4
CC(=O)Nc1ccc(NS(=O)(=O)c2c(Cl)cccc2Cl)cc1	3462	-0.8	6.8	0.6	-0.5
CCOC(=O)C1CCCN(C(=O)c2ccc3c(=O)n(CCOC)c(=S)[nH]c3c2)C1 (configuration not stated)	20489*	-0.8	0.6	0.6	-0.2
COc1ccccc1CCNC(=O)c1ccc(C)o1	21801*	-0.7	-1.7	?	2.2
CCOCc1nnc(NC(=O)COC)s1	23993*	-0.7	-4.1	-1.8	i
CN(C)C(=O)Oc1ccc2ccccc2c1Cl	23669*	-2.7	-2.9	-1.3	-2.2
O=C(Nc1cccn(Cc2c(Cl)cccc2Cl)c1=O)c1ccc(Cl)cc1Cl	6515	-7.7	-5.5	0.0	i
O=C(NCc1cccnc1)/C(=C/c1ccc(-c2cccc(C(F)(F)F)c2)o1)NC(=O)c1ccccc1	22544*	-2.1	-9.0	?	-1.4
CCOC(=O)C1CCN(CCC(=O)Nc2ccc(C)c(C)c2)CC1	4471	1.0	-4.0	-0.5	i
CCC(C)OC(=O)C1=C(C)NC(=O)NC1c1ccc(F)cc1 (configuration not stated)	10770	0.3	-5.5	-0.6	-0.5
Cn1c(=O)n(C)c2cc(N3CCOCC3)c(NC(=O)c3ccc(F)cc3)cc21	4415	-4.7	3.3	-1.9	i
Cc1ccc(S(=O)(=O)C(CCC(=O)N2CCOCC2)S(=O)(=O)c2ccc(C)cc2)cc1	16223*	-0.8	0.7	-0.5	-1.8
CCCCOC(=O)CCNc1n[nH]c(=O)[nH]c1=O	8958	-3.1	4.3	1.2	i
Cc1cccc(NC(=O)C2CCN(S(=O)(=O)c3cccs3)CC2)n1	17032*	-0.2	-5.4	?	-4.9
Cc1noc(NS(=O)(=O)c2ccc(N/C=C\C(=O)c3ccncc3)cc2)c1C	8787	-3.2	11.1	1.8	-0.7
CCOc1ccc(-c2noc(CCC(N)=O)n2)cc1OCC	21943*	-2.0	-3.9	-3.0	-7.1
Cc1cc(C)n(-c2ncc3c(n2)N(CCO)CCOC3=O)n1	3742	3.5	35.0*	2.2	-0.6
CCOC(=O)c1cccnc1SCc1cc(=O)n2ccccc2n1	7574	0.9	-2.1	0.8	-0.1
CCCN1CCCc2cc(CN(CCCN3CCOCC3)C(=O)Nc3ccc(OCC)cc3)ccc21	22682*	-6.5	-13.8	-0.2	1.4
CCC1Nc2ccccc2-c2nnc(SC)nc2O1 (configuration not stated)	2570	-6.9	-1.9	-0.6	nt
C#CCN(C#N)c1nc(NCC)nc(NC(C)C)n1	23207*	-0.5	0.3	-0.3	-0.2
C=CCN1C(=O)C(CC(=O)O)SC1=Nc1ccc(C)cc1 (configuration not stated)	4217	0.7	2.7	-0.3	i
CCOC(=O)N1CCN(C(=O)c2cn(CC)c3ccc(S(=O)(=O)N4CCC(C)CC4)cc3c2=O)CC1	4550	2.6	3.0	0.1	0.0
CNC(=S)NNC(=O)c1c(C)nc2cc(C)ccn12	5583	3.0	-3.3	0.4	-0.3
O=C(COc1ccccc1)NC1CCCCCCC1	6108	0.9	-4.2	-1.6	-0.1
CC(=O)CSc1nnc(-c2ccc(S(=O)(=O)N3CCOCC3)cc2)n1C	6054	-0.6	3.2	-1.2	-0.3
CCC12CC3CC(C1)CC(C(=O)Nc1nn[nH]n1)(C3)C2	23265*	-7.3	1.6	?	i
